Test results published in ChEMBL document CHEMBL1201862, “PubChem BioAssay data set” (2004).
Where “and” joins values, the source holds several entries; their conditions need not be identical. Identical values can stand only once. The campaign covered roughly 400,000 compounds. About 2,100 (0.53%) were called active. Roughly 14% stayed inconclusive and do not appear here. How the calls were made is not given here. What follows is part of a selection rich in actives, with near analogues and random picks from the rest.

These compounds were tested against Ataxin-2 (Homo sapiens) (UniProt Q99700) (assay: qHTS for Inhibitors of ATXN expression.).
Ataxin-2 (Homo sapiens), sequence (Q99700 whole entry): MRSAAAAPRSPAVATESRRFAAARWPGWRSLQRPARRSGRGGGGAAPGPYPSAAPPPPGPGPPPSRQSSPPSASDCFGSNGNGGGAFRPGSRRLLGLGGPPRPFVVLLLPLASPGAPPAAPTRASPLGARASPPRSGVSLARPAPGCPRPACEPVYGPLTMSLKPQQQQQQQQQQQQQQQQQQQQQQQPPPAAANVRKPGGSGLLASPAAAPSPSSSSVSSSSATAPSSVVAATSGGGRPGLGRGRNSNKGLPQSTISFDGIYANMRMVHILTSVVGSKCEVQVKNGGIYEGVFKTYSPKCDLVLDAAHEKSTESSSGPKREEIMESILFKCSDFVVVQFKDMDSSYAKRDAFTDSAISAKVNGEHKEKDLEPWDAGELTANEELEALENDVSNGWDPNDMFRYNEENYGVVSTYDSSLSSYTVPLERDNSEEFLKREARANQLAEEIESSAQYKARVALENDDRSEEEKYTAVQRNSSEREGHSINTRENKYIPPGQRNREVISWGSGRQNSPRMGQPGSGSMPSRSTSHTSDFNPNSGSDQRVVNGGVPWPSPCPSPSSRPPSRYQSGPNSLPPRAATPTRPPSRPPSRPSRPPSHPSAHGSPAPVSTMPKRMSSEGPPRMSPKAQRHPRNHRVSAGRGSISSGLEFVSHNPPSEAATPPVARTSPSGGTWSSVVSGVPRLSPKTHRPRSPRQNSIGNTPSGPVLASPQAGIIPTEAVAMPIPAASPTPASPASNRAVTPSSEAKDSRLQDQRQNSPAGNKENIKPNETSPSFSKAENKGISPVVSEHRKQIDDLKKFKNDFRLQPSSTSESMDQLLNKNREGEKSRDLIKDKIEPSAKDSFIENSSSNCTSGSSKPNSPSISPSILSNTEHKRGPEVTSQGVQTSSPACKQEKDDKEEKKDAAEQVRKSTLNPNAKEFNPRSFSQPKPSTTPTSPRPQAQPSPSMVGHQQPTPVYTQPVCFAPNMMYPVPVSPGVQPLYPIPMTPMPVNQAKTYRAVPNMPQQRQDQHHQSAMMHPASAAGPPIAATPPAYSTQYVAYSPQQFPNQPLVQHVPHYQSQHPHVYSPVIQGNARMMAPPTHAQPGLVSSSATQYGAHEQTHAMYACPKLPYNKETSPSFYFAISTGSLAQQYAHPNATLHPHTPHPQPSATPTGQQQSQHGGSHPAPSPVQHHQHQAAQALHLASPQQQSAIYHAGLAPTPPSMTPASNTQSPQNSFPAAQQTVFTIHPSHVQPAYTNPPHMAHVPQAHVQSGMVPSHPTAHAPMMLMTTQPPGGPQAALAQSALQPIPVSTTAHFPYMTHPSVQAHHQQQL
Format: functional

| SMILES | Potency |
| --- | --- |
| Cc1csc(N2CCN(c3cc4c(cc3Cl)nc(-c3ccncc3)n4CCCN3CCCC3)CC2)n1 | 35.5 µM (active) |
| N#C/C(=C(/O)CCCl)c1ccccn1 | inactive |
| Cc1c2ccccc2nc2c(F)c(NC(C)C)c(F)c(F)c12 | inactive |
| O=C(CN1CCN(C(=O)c2c(F)cccc2F)CC1)Nc1ccccc1C(F)(F)F | inactive |
| Cc1[nH]c2ccccc2c1SCC(=O)N1CCCCC1 | inactive |
| CN1C(=O)/C(=N\CCc2ccccc2)c2c3ccccc3c(O)c3cccc1c23 | inactive |
| CCc1cc2c(COC(=O)CCNS(=O)(=O)c3cccc(C(F)(F)F)c3)cc(=O)oc2cc1O | inactive |
| C=CCNC(=O)c1cc2c(=O)n3cccc(C)c3nc2s1 | inactive |
| Cc1ccc(CNC(=O)Cn2ncn3cccc3c2=O)cc1 | inactive |
| CC(C)N1CCc2c(sc(NC(=O)c3cc4cc([N+](=O)[O-])ccc4s3)c2C(N)=O)C1 | 29.9 µM (active) |
| Cc1cccc(C(=O)N[C@H](C(=O)Nc2ccc(S(=O)(=O)NC3=NCCCCC3)cc2)C(C)C)c1 | inactive |
| CCN1C=C(C(=O)OC)C(c2cccc(OC)c2OC)C(C(=O)OC)=C1 | inactive |
| Cc1cccc(C)c1Nc1sc(C(=O)c2ccccc2)c(N)c1C(=O)Nc1ccc(F)cc1 | 28.2 µM (active) |
| O=C(O)c1ccc(C=C(c2nc3ccccc3s2)c2nc3ccccc3s2)cc1 | inactive |
| COc1ccccc1C1CN(c2ccc(F)cc2F)N=C1c1cccs1 (centres undefined) | inactive |
| CC(C(=O)NC1CCCCC1)N(Cc1ccc(F)cc1)C(=O)c1snc(C(N)=O)c1N (centres undefined) | inactive |
| CC(=O)N1CCCc2cc(S(=O)(=O)N3CCCC(C(=O)N4CCN(c5cccc(Cl)c5)CC4)C3)ccc21 (centres undefined) | 39.8 µM (active) |
| CN(C)/C=N/C(=S)Nc1cc(Cl)cc(Cl)c1 | inactive |
| COc1ccccc1CC(=O)NC(=O)c1ccccc1O | inactive |
| Cc1cc(C)c2oc(C(=O)N3CCN(C)CC3)cc(=O)c2c1 | inactive |
| Cc1c(Cc2ccccc2)c(=O)oc2cc(OC(=O)c3ccccc3)ccc12 | inactive |
| C[C@@H]1CN([C@H](C)CO)S(=O)(=O)c2ccc(C#C[C@@H](C)O)cc2O[C@@H]1CN(C)Cc1ccc(-c2ccccc2)cc1 | 20 µM (active) |
| O=C1c2ccccc2-c2ncnc3c(N4CCOCC4)cc(N4CCOCC4)c1c23 | 17.8 µM (active) |
| CC(=O)c1ccc(NC(=O)COC(=O)C2CC3C=CC2C3)cc1 (centres undefined) | inactive |
| COc1ccc([C@H]2/C=C\CN(C(=O)CC(C)(C)C)[C@@H](C)C(=O)N2Cc2ccc(F)cc2)cc1 | 35.5 µM (active) |
| O=C(NCCN1CCOCC1)c1cc2c(=O)n3ccccc3nc2n1Cc1ccccc1 | inactive |

| SMILES | Potency |
| --- | --- |
| Cc1ccc(C(=O)N2N=C(c3ccc(Br)cc3)CC2c2ccccc2O)cc1 (centres undefined) | 42.3 µM (active) |
| CCOC(=O)C1=C(Nc2ccccc2)S/C(=C\c2ccc(OCC(=O)O)c(OCC)c2)C1=O | inactive |
| COCOCCn1cc(CN2CCS(=O)(=O)N(Cc3ccc(-c4ccccc4)cc3)C(CC(C)C)C2=O)nn1 (centres undefined) | 39.8 µM (active) |
| CSc1ccc(C2c3c(-c4ccccc4O)n[nH]c3C(=O)N2Cc2ccncc2)cc1 (centres undefined) | 22.4 µM (active) |
| N#Cc1c(-c2ccccc2Cl)c2c([nH]c1=O)-c1ccccc1OC2 | inactive |
| CCCCCCn1c(=O)n2n(c1=O)[C@@H]1CN(S(=O)(=O)c3ccc(C)cc3)C[C@]1(O)[C@@H](OC(=O)NC1CCCC1)C2 | 44.7 µM (active) |
| O=C1NCCNC1(c1c[nH]c2ccccc12)C(F)(F)F (centres undefined) | inactive |
| CCCCCc1c(-c2ccc(OC)cc2)ncn1CCc1ccccc1OC | 31.6 µM (active) |
| Cc1cnc(NC(=O)CSc2nnc3ncccn23)s1 | inactive |
| Oc1c(Cl)cc(Cl)cc1/C=N/c1ccc(N2CCOCC2)cc1 | inactive |
| Nc1ccc2c(c1)nc(O)c1cc(N)ccc12 | inactive |
| COc1ccc(-c2noc(CSc3nnc(Cc4ccccc4)n3-c3ccc(F)cc3)n2)cc1 | 39.8 µM (active) |
| O=c1oc2ccccc2cc1-c1nc2c(s1)CCc1ccccc1-2 | inactive |
| CN1CCN(C2Cc3ccccc3Sc3ccc(Cl)cc32)CC1 (centres undefined) | 22.4 µM (active) and 28.2 µM (active) |
| CN(C)/C=N/c1nc2ccccc2nc1N1CCCC1 | inactive |
| O=C1[C@H](Cc2ccccc2)NCC=CC[C@@H](c2ccc(Cl)cc2)N1Cc1ccccc1 | 35.5 µM (active) |
| CCOC(=O)c1c(NC(=O)C(C)Sc2cccc[n+]2[O-])sc2c1CCN(Cc1ccccc1)C2 (centres undefined) | inactive |
| CCNC(=O)c1cc2c(=O)n3cccc(C)c3nc2n(Cc2ccc(C)cc2)c1=N | inactive |
| Cc1c(CCOC(=O)CC23CC4CC(CC(C4)C2)C3)sc[n+]1CC(=O)c1ccccc1 | 29.9 µM (active) |
| COc1ccc(C(=O)/C(=C\c2ccco2)N2C=CC=CC2=C(C#N)C#N)cc1 | 1.78 µM (active) |
| COc1ccc(CNC(=O)C(=O)NCC2OCCN2S(=O)(=O)c2cccs2)cc1 (centres undefined) | inactive |
| CCCCCC(=O)N1C[C@@H](n2cc(-c3ccc(F)cc3)nn2)[C@H](O)C[C@@H]1c1ccc(Cl)cc1 | 31.6 µM (active) |
| O=C(NP(=O)(N1CCOCC1)N1CCOCC1)C1=C(N2CCOCC2)/C(=C\c2ccccc2)CC1 | inactive |
| NC(=O)c1nsc(C(=O)N(c2ccccc2F)C(C(=O)NCc2ccccc2)c2ccc(O)cc2)c1N (centres undefined) | inactive |
| CC(C)(C)c1nc(SCC(=O)NCc2cccs2)c2ccccc2n1 | inactive |
| CCOC(=O)c1cc2c(=O)n3ccccc3nc2n(C(C)C)/c1=N/C(=O)c1ccco1 | inactive |

| SMILES | Potency |
| --- | --- |
| CCc1ccc(NC(=O)N(Cc2cn(CC)c3ccccc23)C2CCCCC2)cc1 | 35.5 µM (active) |
| C#CCN(C[C@H]1[C@H](OC(=O)NC2CCCC2)[C@H](OC(=O)NC2CCCC2)C[C@@H](C(=O)OC)[C@H]1C(=O)OC)S(=O)(=O)c1ccc(C)cc1 | 39.8 µM (active) |
| CCCCOc1ccccc1C1C(C(=O)OC)=CN(CC)C=C1C(=O)OC | inactive |
| CCc1ccc(-c2cc(C(F)(F)F)n3nc(C(=O)Nc4cnn(Cc5ccccc5C)c4)cc3n2)s1 | inactive |
| CN(C)c1nc(NCc2ccccc2)nc(N/N=C/c2ccc(Cl)cc2Cl)n1 | inactive |
| CCc1ccc(NC(=O)CCNS(=O)(=O)c2cccs2)cc1 | inactive |
| CCN(CC(=O)Nc1cc(Cl)ccc1C)C(=O)C1CCCCC1 | inactive |
| NC(=O)c1nsc(C(=O)N(c2cccc(F)c2)C(C(=O)NCc2ccccc2)c2ccc(O)cc2)c1N (centres undefined) | inactive |
| Cc1ccc2oc(=O)c(S(=O)(=O)c3ccc(F)cc3)cc2c1 | inactive |
| CN(Cc1ccc(OC(F)F)cc1)C(=O)C1CCN(S(=O)(=O)c2ccc3c(c2)OCCO3)CC1 | inactive |
| Cc1ccc(S(=O)(=O)NN2C(=O)c3ccccc3NC2c2ccccc2)cc1 (centres undefined) | 35.5 µM (active) |
| O=C(c1ccccc1)c1ccc2cc(O)ccc2c1 | inactive |
| O=C(/C=C/c1cn(CC(O)CN2CCCCCC2)c2ccccc12)c1ccc(Br)cc1 (centres undefined) | inactive |
| COCc1cc(N2CCCC2)nc(-c2ccccc2)n1 | inactive |
| COc1cc(OC)c(OC)cc1CNCC1COc2ccccc2O1 (centres undefined) | inactive |
| CCOC(=O)NN=C1c2ccccc2-c2nc3nonc3nc21 | 3.77 µM (active) |
| Cc1cc(=O)oc2cc(OC(=O)c3ccco3)ccc12 | inactive |
| CCOc1ccc(N2C(=O)/C(=C\c3ccc(OC)c(O)c3)S(=O)(=O)C2c2cccc([N+](=O)[O-])c2)cc1 (centres undefined) | inactive |
| CCOCCCn1c(=N)c(C(=O)NCc2ccccc2)cc2c(=O)n3ccccc3nc21 | inactive |
| C=CCNC(=O)c1ccccc1NC(=O)Cc1ccccc1[N+](=O)[O-] | inactive |
| CCN(CC)C1=CC2=CC(=C(C#N)C#N)CCC2CC1 (centres undefined) | inactive |
| CCN(CC)c1ccc2cc(C(=O)NNC(=O)c3ccc(S(=O)(=O)N4CCCCC4)cc3)c(=O)oc2c1 | inactive |
| COc1ccc(/C=C/C(=O)Nc2cccnc2)cc1OC | inactive |
| NC(Cc1ccc(C(F)(F)F)cc1)c1csc(NC(=O)Nc2ccccc2Oc2ccccc2)n1 (centres undefined) | 39.8 µM (active) |
| Cc1cc2sc3ccccc3c(=O)c2c(C)c1O | inactive |
| O=C(Cn1sc2ccccc2c1=O)Nc1ccc(F)cc1 | 31.6 µM (active) |

| SMILES | Potency |
| --- | --- |
| CC(/C=C/C=C/c1ccccc1)=N\NC(=O)c1cccnc1 | inactive |
| Cc1cc(C(C)(C)C)n2nc(C)c(-c3ccccc3)c2n1 | inactive |
| Cc1cccc(OCCn2cc(/C=N/NC(=O)c3ccncc3)c3ccccc32)c1 | inactive |
| CCCCCCSc1ccc(-c2nc3cnccn3c2NCCCC)cc1 | inactive |
| CC(=O)[C@]1(O)Cc2c(O)c3c(c(O)c2[C@@H](O[C@H]2C[C@H](N)[C@H](O)[C@H](C)O2)C1)C(=O)c1ccccc1C3=O | 35.5 µM (active) and 20 µM (active) |
| N#Cc1ccc(NC(=O)CSc2nc3nc(O)cc(O)c3s2)cc1 | inactive |
| O=C1OCCN1C(=O)[C@H]1[C@H](c2ccc(F)cc2)C(c2cccc(Cl)c2)=NN1c1ccc(Br)cc1 | inactive |
| CC(=NNc1nc2ccccc2s1)c1ccncn1 | 10 µM (active) |
| O=C(O)c1ccc2c(c1)ncn2C1CCCC1 | inactive |
| N#C/C(=C(/O)COC(=O)CCCNC(=O)c1ccc(Cl)cc1)c1nc2ccccc2[nH]1 | 25.1 µM (active) |
| Nc1nc2nccc(-c3cccnc3)n2n1 | inactive |
| CC(C)(C)c1cc2ncnc(N3CCCCC3)c2s1 | inactive |
| CCn1nc([N+](=O)[O-])c(C(C#N)c2nc3cc(C(F)(F)F)ccc3s2)c(Cl)c1=O (centres undefined) | 28.2 µM (active) |
| CC1C(C#N)=C(SCC(N)=O)N=C2CC(C)(C)CC(O)=C21 (centres undefined) | inactive |
| O=c1c(O)c(-c2ccccc2)oc2ccccc12 | inactive |
| COC(=O)C1=CN(CC2CCCO2)C=C(C(=O)OC)C1c1cccc(O)c1 (centres undefined) | inactive |
| c1ccc(Nc2scc(-c3ccccc3)[n+]2Cc2ccco2)cc1 | inactive |
| COC(CN(C)C(=O)c1cn(C)c2ccc(S(=O)(=O)N(C)C3CCCCC3)cc2c1=O)OC | inactive |
| O=C(Oc1cc(=O)oc2c1c(=O)n1c3c(cccc23)CC1)c1ccccc1 | inactive |
| Cc1ccsc1CN(C)CC(=O)NCC(=O)Nc1ccc(F)cc1 | inactive |
| Cc1ccc(NC(=O)C(Nc2cccc(C)c2)c2ccccc2)cc1 (centres undefined) | inactive |
| CC(C)CC(N)c1csc(Nc2cc(Oc3ccccc3)ncn2)n1 (centres undefined) | 39.8 µM (active) |
| COC(=O)c1c(NC(=O)c2ccc(S(=O)(=O)N3CCCC(C)C3)cc2)sc2c1CCN(C(C)C)C2 (centres undefined) | inactive |
| Nc1nc(N)c2nc(-c3ccccc3)c(N)nc2n1 | inactive |
| COc1ccccc1NCC(=O)N/N=C/c1sccc1C | inactive |
| CCC1CCCCN1CCCNC(=O)c1cc2c(Cl)nc3ccccc3c2s1 (centres undefined) | 31.6 µM (active) |
